# Where “and” joins values, the source holds several entries; their conditions need not be identical. Equal entries are not always repeated. The campaign covered roughly 6,400 compounds. About 610 (9.5%) were called active. No stated cut-off is given here; in the data, active means activity change below about -70%; inconclusive means no clear call, values can overlap the other calls; inactive means above that. For the sample, actives were picked, then their nearest neighbours and some compounds at random.
# Experiment: Toxoplasma gondii ME49Luc growth in HeLa cells, luciferase, no IFN-y, primary screen (AID 1259421)
# Details: T. gondii ME49Luc in HeLa, 72 h, active compounds read low, concentration not given here
row,Compound,"activity change, negative = inhibition"
1,CCN1C[C@]2(COC)CCC(OC)[C@@]34C5C[C@]6(O)[C@H](OC(=O)c7ccc(OC)cc7)C5[C@@](OC(C)=O)(C[C@H]6OC)[C@@H]([C@H](OC)C23)[C@@H]14 (some centres undefined),-1.07% (inactive)
2,NCCc1ccccn1,26.7% (inactive) and 12% (inactive)
3,C[C@@H]1CN(C2CCC(C#N)(c3ccc(F)cc3)CC2)CC[C@]1(C(=O)O)c1ccccc1 (some centres undefined),-7.9% (inactive)
4,CCCn1c(C)c(C(=O)c2cccc3ccccc23)c2ccccc21,93.6% (inactive)
5,CC(=O)O[C@@H]1C[C@@]2(C)[C@H](c3ccoc3)C[C@H]3O[C@]32[C@]2(C)C(=O)C(=O)C3C(C)(C)C(=O)C=C[C@]3(C)C12 (some centres undefined),-89.9% (active)
6,C=CCN1CCC23c4c5ccc(O)c4OC2/C(=N\NC(=O)c2ccccc2)CCC3(O)C1C5 (centres undefined),25.6% (inactive)
7,ClC=C(Cl)Cl,8.81% (inactive)
8,CN1Cc2ccccc2[C@@H]2c3cccc4[nH]cc(c34)C[C@H]21,-78.9% (active)
9,CN=C(NS(=O)(=O)c1ccc(Cl)cc1)N1C[C@H](c2ccccc2)C(c2ccc(Cl)cc2)=N1,38.2% (inactive)
10,CO[C@@H]1C(O)[C@H](O[C@H]2CC[C@@]3(C=O)[C@H](CC[C@@H]4[C@@H]3CC[C@]3(C)[C@@H](C5=CC(=O)OC5)CC[C@]43O)C2)OC(C)[C@@H]1O (some centres undefined),-73.9% (active)
11,C[C@@H]1O[C@@H](O[C@H]2CC[C@]3(C=O)C4CC[C@]5(C)[C@@H](C6=CC(=O)OC6)CC[C@]5(O)C4CC[C@]3(O)C2)[C@H](O)[C@H](O)[C@H]1O (some centres undefined),-76.4% (active)
12,CN1CCc2cc3c(cc2C1O)OCO3 (centres undefined),7.57% (inactive)
13,O=C1c2ccccc2C(=O)c2ccccc21,-6.04% (inactive)
14,CNCC(O)c1ccc(O)cc1 (centres undefined),3.63% (inactive) and 14.9% (inactive)
15,O=C(O)CCCOc1ccc(Cl)cc1Cl,9.07% (inactive)
16,Cc1c(C(=O)c2cccc3ccccc23)c2cccc3c2n1[C@H](CN1CCOCC1)CO3,-89.2% (active)
17,CCC(C)C(=O)O[C@H]1[C@H](O)C2C(CN3CC(C)CCC3[C@@]2(C)O)C2C[C@]34O[C@]5(O)C(OC(=O)C(C)(O)CC)CC[C@@]3(C)C5C(OC(C)=O)[C@@H](OC(C)=O)C4[C@@]21O (some centres undefined),1.67% (inactive)
18,COC(=O)N1CCN(C(=O)Cc2ccc(Cl)c(Cl)c2)C(CN2CCCC2)C1 (centres undefined),6.7% (inactive)
19,C[C@@H]1O[C@@H](O[C@H]2C[C@@H](O)[C@]3(CO)C4C(CC[C@]3(O)C2)[C@@]2(O)CC[C@H](C3=CC(=O)OC3)[C@@]2(C)C[C@H]4O)[C@H](O)[C@H](O)[C@H]1O (some centres undefined),-88.6% (active)
20,C#CCN1C(C)=C(C(=O)CCO)C(c2cccc(-n3oo3)c2)C(C(=O)OC)=C1C (centres undefined),11.7% (inactive)
21,NC(=O)c1cn(C2OC(CO)[C@H](O)[C@@H]2O)c2ncnc(N)c12 (some centres undefined),-91.9% (active)
22,COc1ccc(OC)c(C(O)C(C)NC(C)(C)C)c1 (centres undefined),12% (inactive)
23,Oc1cc(Cl)ccc1Oc1ccc(Cl)cc1Cl,-80.6% (active) and -88.3% (active)
24,CC[C@@H]1[C@@H](C)O[C@@](O)([C@@H](C)[C@H](O)[C@H](C)[C@H]2OC(=O)/C=C/C=C/[C@H](C)[C@H]([C@@H](C)[C@@H](O)[C@H](C)[C@@]3(O)C[C@@H](O[C@H]4C[C@H](O)[C@H](O)[C@H](C)O4)[C@H](CC)[C@@H](C)O3)OC(=O)/C=C/C=C/[C@H]2C)C[C@H]1O[C@H]1C[C@H](O)[C@H](O)[C@H](C)O1,-83.6% (active)
25,O=C1/C(=C/c2ccccc2)C[C@@]2(O)C3Cc4ccc(O)c5c4[C@@]2(CCN3CC2CC2)[C@H]1O5,1.86% (inactive)
26,Oc1ccc2c3c1OC1c4oc5ccccc5c4CC4(O)C(C2)N(CC2CC2)CCC314 (centres undefined),-19.3% (inactive)
27,Cc1o[nH]c(=O)c1CC(N)C(=O)O (centres undefined),3.8% (inactive)

row,Compound,"activity change, negative = inhibition"
1,CCNC(=O)[C@H]1O[C@@H](n2cnc3c(N)ncnc32)[C@H](O)[C@@H]1O,-4.22% (inactive)
2,CCCC(C)C1(CC)C(=O)NC(=O)NC1=O (centres undefined),19.8% (inactive)
3,C=C1[C@@H](C)[C@H]2[C@H](Cc3ccccc3)NC(=O)[C@]23OC(=O)/C=C\[C@H](O)CCC[C@@H](C)C/C=C/[C@H]3[C@@H]1O,-85.5% (active)
4,CC(=O)O[C@H]1C[C@H](O[C@H]2[C@@H](O)C[C@H](O[C@H]3[C@@H](O)C[C@H](O[C@H]4CC[C@@]5(C)C(CCC6C5C[C@@H](O)[C@]5(C)[C@@H](C7=CC(=O)OC7)CC[C@]65O)C4)O[C@@H]3C)O[C@@H]2C)O[C@H](C)[C@H]1O[C@@H]1O[C@H](CO)[C@@H](O)[C@H](O)[C@H]1O (some centres undefined),-75.3% (active) and -89.3% (active)
5,N#CC(C#N)=Cc1ccc([N+](=O)[O-])c(O)c1,-6.99% (inactive)
6,C[C@]12CC[C@H]3[C@@H](CCC4=CC(=O)CC[C@@]43C)[C@@H]1CC[C@H]2O,8.39% (inactive)
7,CC(C)=CC1C(C(=O)OCc2coc(Cc3ccccc3)c2)C1(C)C (centres undefined),19.4% (inactive)
8,CCCCC/C=C\C/C=C\C/C=C\C/C=C\CCCC(=O)NCCO,34.9% (inactive)
9,CN1CCc2cc3c(cc2C1[C@@H]1OC(=O)c2c1ccc1c2OCO1)OCO3 (some centres undefined),8.11% (inactive)
10,C[C@]12CC[C@H]3[C@@H](CC[C@]4(O)C[C@@H](O)CC[C@]34C=O)[C@@]1(O)CC[C@@H]2C1=CC(=O)OC1,-91% (active)
11,OC1CC2CCCC(C1)N2Cc1ccccc1 (centres undefined),4.85% (inactive)
12,CC1=C[C@H]2[C@]3(O)[C@H](C)[C@@H](O)[C@@]4(O)[C@H]([C@@H]3C=C(CO)C[C@]2(O)C1=O)C4(C)C,-3.08% (inactive)
13,C[C@]12CC[C@H](O)C[C@@H]1CC[C@@H]1[C@H]2CC[C@]2(C)C(=O)CC[C@@H]12,6.71% (inactive)
14,O=C1NC(=S)NC(=O)C1C(=O)Nc1ccccc1,57.2% (inactive)
15,C(=C\c1ccccc1)/CN1CCN(CCOC(c2ccccc2)c2ccccc2)CC1,-4.36% (inactive) and -26.8% (inactive) and -5.08% (inactive)
16,CC(CO)NC(=O)C1C=C2c3cccc4[nH]cc(c34)C[C@H]2N(C)C1 (some centres undefined),15.2% (inactive) and -0.618% (inactive)
17,C[C@]12Cc3cn[nH]c3C[C@@H]1CC[C@@H]1[C@@H]2CC[C@@]2(C)[C@H]1CC[C@]2(C)O,-3.74% (inactive)
18,c1ccc(C2CNCc3ccccc32)cc1 (centres undefined),5.48% (inactive)
19,CCCCCOc1c(OC)ccc2cc(C(=O)NCc3ccc4c(c3)OCO4)c(=O)[nH]c12,23.5% (inactive) and -61.7% (inactive)
20,C/C(=C\C(N)C(=O)O)CP(=O)(O)O (centres undefined),-4.78% (inactive)
21,C=C[C@H]1CN2CC[C@H]1C[C@@H]2[C@@H](OC(=O)OCC)c1ccnc2ccc(OC)cc12,7.12% (inactive) and 13% (inactive)
22,FC(F)OC(F)(F)C(F)Cl (centres undefined),2.39% (inactive)
23,CSCCC(NC(=O)C(Cc1ccccc1)NC(=O)CNC(=O)CNC(=O)C(N)Cc1ccc(O)cc1)C(=O)O (centres undefined),10.2% (inactive)
24,c1ccc2c(c1)[nH]c1cnccc12,-0.879% (inactive)
25,CN1CC(CNC(=O)OCc2ccccc2)CC2c3cccc4c3c(cn4C)CC21 (centres undefined),8.87% (inactive) and 8.34% (inactive)
26,CC(=O)[C@H]1CC[C@H]2[C@@H]3CC[C@H]4C[C@H](O)CC[C@]4(C)[C@H]3CC[C@]12C,2.36% (inactive)
27,C[C@]12C=CC(=O)C=C1CCC1C2CC[C@]2(C)C(=O)CCC12 (some centres undefined),3.57% (inactive)
